APOBEC3G inh: blocks human APOBEC3G single-stranded DNA deamination; Q9HC16; recombinant A3G, ssDNA deamination FAM/TAMRA fluorescence; inhibition, % at 20 µM; hit rate 0.28% among 330,000; AID 493012;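 active means inhibition of at least 40% at 20 µM, with no more than 30% in the related APOBEC3A deaminase screen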;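 further: plate controls were DMSO wells with A3G for no effect and wells lacking A3G enzyme for full effect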
Target sequence (Q9HC16 whole entry, looked up): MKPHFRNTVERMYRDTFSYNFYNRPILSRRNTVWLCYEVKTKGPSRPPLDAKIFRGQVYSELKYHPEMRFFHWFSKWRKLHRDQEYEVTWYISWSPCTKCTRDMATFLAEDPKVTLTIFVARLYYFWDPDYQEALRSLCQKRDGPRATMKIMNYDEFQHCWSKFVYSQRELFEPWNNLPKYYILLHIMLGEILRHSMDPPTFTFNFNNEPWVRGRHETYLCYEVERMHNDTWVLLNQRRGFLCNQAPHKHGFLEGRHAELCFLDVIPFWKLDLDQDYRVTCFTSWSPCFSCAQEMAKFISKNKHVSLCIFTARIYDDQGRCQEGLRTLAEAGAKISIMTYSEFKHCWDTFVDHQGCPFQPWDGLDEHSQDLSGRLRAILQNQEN
ADAM10 inh: ADAM10 inhibition, QFRET primary screen | inhibition, % at 7 µM | O14672 | recombinant ADAM10, EDANS/DABCYL FRET peptide cleavage, 3 h | hit rate 0.62% among 370,000;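 active means inhibition above a per-campaign cutoff equal to the mean of compounds falling between control-based bounds plus 3 SD, cut at about 20% in these data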;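 further: 0% = DMSO wells while the 100% control is not disclosed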
A3A deaminase: inhibitors of human APOBEC3A DNA deaminase; P31941; recombinant A3A, FAM/TAMRA ssDNA deamination fluorescence; inhibition, % at 20 µM; hit rate 0.41% among 330,000; AID 493011;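 active means at least 40% inhibition at 20 µM here, with at most 30% in a related deaminase screen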;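 further: plate controls were A3A with DMSO for no effect and wells lacking A3A enzyme for full effect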
CendR NRP1 mod: modulators of CendR peptide binding to human neuropilin-1. O14786. FAM-RPARPAR peptide binding to NRP-1, fluorescence polarization. inhibition, % at 25 µM. hit rate 0.85% among 360,000. AID 602438;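 active means inhibition or corrected inhibition above about 18%, plus a signal ratio from 0.5 to 1.5, limit read from the data, passing the limit was not always enough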
ADAM17 inh: inhibits human ADAM17; inhibition, % at 6.95 µM; hit rate 0.83% among 370,000; P78536; recombinant ADAM17, EDANS/DABCYL FRET peptide cleavage;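 active means inhibition above the mean of compounds lying between control limits plus 3 SD, set per campaign, cut at about 8.5% in these data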;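 further: 0% = DMSO-only wells as the low control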
The depositor's hits bear a star; · = not tested or not shown. Most compounds without a hit are left out; they make up all but 2.4% or so of the library.

SMILES	APOBEC3G inh	ADAM10 inh	A3A deaminase	CendR NRP1 mod	ADAM17 inh
CCN(CC)C(=O)c1[nH]cnc1C(=O)Nc1cccc(C)c1	-9.7	-8.7	-7.2	26.6*	-2.4
NC(=O)CSc1ncc(-c2ccc([N+](=O)[O-])cc2)[nH]1	-4.8	4.4	-1.0	0.3	1.8
O=C(CN(C(=O)CNC(=O)c1ccco1)c1ccc2c(c1)OCCO2)NC1CCCC1	1.3	-1.5	-0.4	20.8*	2.5
CN1CCc2cc3c(c4c2[C@H]1[C@H](O)c1ccccc1-4)OCO3	15.5	-43.7	12.9	46.7*	-2.4
CCN(CC)C(=O)C1CCCN(C(=O)Nc2ccc3nsnc3c2)C1 (stereo not given)	-0.1	-431.4	1.7	33.5*	-112.8
O=C1CC(N2CCN(Cc3ccc4c(c3)OCO4)CC2)C(=O)N1c1cccc(Cl)c1 (stereo not given)	-6.1	13.3	-4.1	37.1*	2.8
CN(C)c1cccc2c(S(=O)(=O)NCC3CCN(C(=O)C(=O)c4cccs4)CC3)cccc12	·	-27.5	·	·	-1.7
CSCCC(NC(=O)c1ccc(Cl)cc1Cl)C(=O)NCc1ccccn1 (stereo not given)	-4.6	-2.2	-1.5	-1.8	-1.9
CC(C)(C)OC(=O)N1CCC(N[C@@H](Cc2ccccc2)C(=O)NCC(c2ccccc2)c2ccccc2)(C(=O)NC2CCCCC2)CC1	·	-7.0	·	·	-1.6
O=[N+]([O-])CC(c1ccccc1)c1c[nH]c2ccccc12 (stereo not given)	-6.2	-1.0	-0.6	6.5	-3.2
Cn1c(-c2ccc(F)c(F)c2)cc2onc(-c3ccccc3)c2c1=O	-8.9	6.2	-1.9	17.7	-1.9
CCN=C1NC(CCc2ccccc2)C(C(=O)OC)=C(C)N1Cc1ccccc1C(F)(F)F (stereo not given)	·	-4.6	·	·	-1.7
Cc1ccc(-n2[nH]c(C)c(C=Nc3ccc4[nH]c(=O)[nH]c4c3)c2=O)cc1	-10.1	-17.1	-1.2	30.5*	-6.1
Cc1cccc(COc2ccc(S(=O)(=O)N3CCOCC3)cc2[N+](=O)[O-])c1	-3.6	-2.7	5.2	19.6*	-1.2
O=C(CCCCCN1C(=O)c2ccccc2C1=O)NC1CCCC1	-6.2	10.6	6.9	24.1*	0.1
Cc1noc(NC(=O)c2ccccc2Cl)c1C#N	-10.3	0.7	-8.2	5.1	-3.9
CCn1ccc2cc(OC)ccc2c1=S	-0.5	-147.3	-3.2	-2.7	-40.8
COC1(OC)N=C(N)C2(C#N)C(c3cccc(Oc4ccccc4)c3)C12C#N (stereo not given)	-6.6	0.0	-12.0	25.8*	3.4
Cc1cccc(C)c1NC(=O)C1(C)CSCC(=O)N1CCc1ccccc1F (stereo not given)	·	-1.5	·	1.2	1.7
COc1ccc(OC)c(NC(=O)CCNS(=O)(=O)c2cccc3nonc23)c1	-7.7	9.3	-1.9	28.2*	0.0
Cc1cccc(NC(=O)c2nc[nH]c2C(=O)N[C@@H](Cc2ccccc2)C(=O)OC(C)(C)C)c1	-8.8	0.6	-4.1	-1.7	-4.1
Cc1nccn1-c1ccc(NC(=O)[C@@H](Cc2ccccc2)NC(=O)[C@H]2O[C@@H](n3ccc(=O)[nH]c3=O)[C@H](O)[C@@H]2O)cc1	·	-7.9	·	·	-2.2
Cc1cccc(Cn2nc(C(C)(C)C)cc2C(=O)Nc2ccc(F)cc2)c1	-6.2	25.3*	0.9	-6.9	9.0*
C[C@@H](C(=O)Nc1cccnc1)n1c(=O)[nH]c2ccccc2c1=O	-4.1	-11.2	0.5	35.3*	-4.2
CCN(CC(=O)Nc1ccc(OC)cc1)CC(=O)Nc1cccc(S(=O)(=O)N2CCOCC2)c1	·	-1.3	·	33.8*	2.9
SMILES	APOBEC3G inh	ADAM10 inh	A3A deaminase	CendR NRP1 mod	ADAM17 inh
c1ccc2c(c1)CCCN2Cc1nnc2n1CCCCC2	4.2	-6.6	-1.1	23.1*	-6.5
Cc1c(-n2c(CN3C(=O)c4ccccc4C3=O)nc3ccccc3c2=O)c(=O)n(-c2ccccc2)n1C	1.8	2.8	0.0	26.4*	-2.8
CC(C)(C)c1cc(C(=O)NN)n(Cc2ccc(F)cc2)n1	0.0	9.1	2.3	3.8	1.6
CCOc1cc(/C=N/O)ccc1OCc1ccc(C)cc1	-6.0	7.6	-1.6	-11.0	8.1
CCC[C@H]1[C@@H](OC(=O)NCc2cccc(Cl)c2)CC[C@@]23CCCN2C(=O)CCC[C@@H]13	·	2.7	·	·	0.7
CCOc1cc(C(=O)NCCN2CCOCC2)cc(OCC)c1OCC	-4.1	0.3	0.9	26.3*	-4.2
Cc1ccc(S(=O)(=O)N(C)Cc2ccc(C(=O)N/N=C/c3ccc(OC(F)F)cc3OC(F)F)cc2)cc1	-7.9	15.4	-0.4	31.0*	-4.1
O=C(c1cccc(OC2CCN(Cc3ccc(F)cc3)CC2)c1)N1CCCC1	-5.7	6.0	-4.7	5.7	-3.5
O=C(CN1C(=O)CSc2ccc(S(=O)(=O)N3CCOCC3)cc21)NCCCN1CCCCC1	0.1	-24.3	0.6	7.6	-3.2
O=C(Cn1c(-c2ccccc2Cl)nc2ccccc21)Nc1cccc(Cl)c1	-5.2	-3.2	0.4	21.2*	-1.1

High-throughput results as filed in PubChem BioAssay.
